The results in this text go back to ChEMBL document CHEMBL2218924, “A broad activity screen in support of a chemogenomic map for kinase signalling research and drug discovery” (Biochem J, 2013).

This assay deals with PAS domain-containing serine/threonine-protein kinase (Homo sapiens) (UniProt Q96RG2). The settings on record: at 1 µM.
Chain of PAS domain-containing serine/threonine-protein kinase (Homo sapiens) (Q96RG2 whole entry, the tested form may be a part): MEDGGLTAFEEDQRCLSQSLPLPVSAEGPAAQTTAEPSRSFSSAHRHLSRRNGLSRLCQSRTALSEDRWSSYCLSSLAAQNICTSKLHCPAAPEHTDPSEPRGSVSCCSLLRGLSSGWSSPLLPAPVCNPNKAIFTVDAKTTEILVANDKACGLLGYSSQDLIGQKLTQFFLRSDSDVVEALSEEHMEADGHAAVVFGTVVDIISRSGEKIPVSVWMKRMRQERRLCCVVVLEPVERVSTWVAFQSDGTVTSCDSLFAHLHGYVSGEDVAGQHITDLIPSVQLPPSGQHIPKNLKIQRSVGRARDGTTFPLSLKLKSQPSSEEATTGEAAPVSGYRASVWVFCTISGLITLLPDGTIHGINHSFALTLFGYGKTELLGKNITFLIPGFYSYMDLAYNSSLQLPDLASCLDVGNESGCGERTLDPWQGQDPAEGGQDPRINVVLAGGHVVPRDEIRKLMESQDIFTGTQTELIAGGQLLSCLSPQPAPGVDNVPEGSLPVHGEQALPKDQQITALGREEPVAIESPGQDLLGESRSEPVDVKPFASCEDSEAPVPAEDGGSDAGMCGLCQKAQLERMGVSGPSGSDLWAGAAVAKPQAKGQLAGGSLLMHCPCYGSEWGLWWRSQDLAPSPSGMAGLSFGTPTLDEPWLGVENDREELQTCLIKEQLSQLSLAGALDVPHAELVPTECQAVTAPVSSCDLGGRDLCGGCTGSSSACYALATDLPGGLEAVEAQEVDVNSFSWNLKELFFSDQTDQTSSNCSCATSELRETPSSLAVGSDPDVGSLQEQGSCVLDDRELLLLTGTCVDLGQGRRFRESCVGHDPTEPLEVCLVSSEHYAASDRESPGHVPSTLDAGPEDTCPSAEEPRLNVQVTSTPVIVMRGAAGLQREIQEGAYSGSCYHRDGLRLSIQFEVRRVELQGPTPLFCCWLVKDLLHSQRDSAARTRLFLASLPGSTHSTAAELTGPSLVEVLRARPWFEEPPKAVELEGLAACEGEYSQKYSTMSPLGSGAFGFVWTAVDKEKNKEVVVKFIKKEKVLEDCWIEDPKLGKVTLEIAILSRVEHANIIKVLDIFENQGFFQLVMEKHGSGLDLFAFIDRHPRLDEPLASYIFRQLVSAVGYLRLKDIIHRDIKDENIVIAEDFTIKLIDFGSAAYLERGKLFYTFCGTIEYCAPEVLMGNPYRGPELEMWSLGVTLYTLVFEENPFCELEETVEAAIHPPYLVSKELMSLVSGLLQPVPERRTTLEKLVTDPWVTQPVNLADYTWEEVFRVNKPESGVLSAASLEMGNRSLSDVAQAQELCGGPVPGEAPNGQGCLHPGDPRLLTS
One may read the residual activity as the signal under treatment as a percentage of the control signal. As to `Nc1ccc2ncnc(NCCc3ccc(Oc4ccccc4)cc3)c2c1`, the residual activity amounted to 107%. Take `c1ccc(-c2n[nH]cc2-c2ccnc3ccccc23)nc1`: the residual activity is 95%. Regarding `O=c1cc(N2CCOCC2)oc2c1ccc1ccccc12`, the residual activity was 141%.

As for `O=C1NC(=O)c2c1c1c3ccccc3[nH]c1n1cncc21`, the residual activity turned out to be 57%. Turning to `CC(C)n1cnc2c(NCc3ccccc3)nc(NCCCO)nc21`, the residual activity worked out at 131%. Consider `O=C(O)/C=C/c1cc(Br)c(Br)c(Br)c1Br`, for which the residual activity came to 63%. In the case of `Oc1c2ccccc2c2c3c(cccc13)N=N2`, the residual activity worked out at 125%.

With `COc1ccc(S(=O)(=O)N(CCO)c2ccccc2CN(C)C/C=C/c2ccc(Cl)cc2)cc1`, the residual activity is 116%. In the case of `CO[C@H]1[C@@H](OC)C[C@H](C)[C@@H](OC)C2=CC(=O)C=C(NC(=O)/C(C)=C/C=C/[C@H](OC)[C@@H](OC(N)=O)/C(C)=C/[C@@H]1C)C2=O`, the residual activity is 125%.

Consider `Oc1n[nH]c2nnc(-c3c(-c4ccccc4)nn4ccccc34)cc12`, for which the residual activity turned out to be 100%. `Cc1nc(-c2ccccc2)c(-c2ccncc2)o1`: the residual activity came to 128%. The figure for `O=c1cc(N2CCOCC2)oc2c(-c3ccccc3)cccc12` is 125%; for `O=S(=O)(NCCNC/C=C/c1ccc(Br)cc1)c1cccc2cnccc12` it is 141%.

For `Cc1cc(Nc2nc(-c3ccccc3)nc3ccccc23)n[nH]1`, the residual activity stood at 108%.

Regarding `COc1cc2ncnc(Nc3ccc(NC(=O)c4ccccc4)cc3)c2cc1OC`, the residual activity was determined as 133%. The figure for `CCC(=O)Nc1ccc2ncnc(Nc3cccc(Br)c3)c2c1` is 85%; for `CCOc1cc2ncnc(Nc3cccc(Br)c3)c2cc1OCC` it is 79%. On to `Ic1cccc(CSc2nnc(-c3ccncc3)o2)c1`, for which the residual activity is 108%. The figure for `O=C1Nc2ccc(Cl)cc2/C1=C/c1cc(Cl)c(O)c(Cl)c1` is 111%; for `O=c1cc(N2CCNCC2)oc2c(-c3ccccc3)cccc12` it is 148%; for `O=C1NC(=O)/C(=C\c2ccc3nccnc3c2)S1` it is 87%.

Consider `O=c1cc(-c2cccc3c2Sc2ccccc2S3)oc(N2CCOCC2)c1`, for which the residual activity came to 109%. For the compound `O=C(CCCc1ccc(-c2ccccc2F)cc1)Nc1ccc(O)cc1`, the residual activity is 102%. With `COc1cc2ncnc(Nc3ccc(Oc4ccccc4)cc3)c2cc1OC`, the residual activity was 98%. The figure for `CO[C@@H]1[C@H](N(C)C(=O)c2ccccc2)C[C@H]2O[C@]1(C)n1c3ccccc3c3c4c(c5c6ccccc6n2c5c31)C(=O)NC4` is 85%. Take `CCN(CC)C(=O)c1ccc(Nc2nc(OCC3CCCCC3)c3nc[nH]c3n2)cc1`: the residual activity was 135%. As to `NC(=O)Nc1sc(-c2ccc(F)cc2)cc1C(N)=O`, the residual activity was 107%.

In the case of `NCCNc1ncc(C(N)=O)c(Nc2cccc(C(F)(F)F)c2)n1`, the residual activity stood at 114%. Take `CNc1cc2c(Nc3cccc(Br)c3)ncnc2cn1`: the residual activity turned out to be 128%.

On to `COc1ccc(CNC(=O)Nc2ncc([N+](=O)[O-])s2)cc1`, for which the residual activity was 133%.

Consider `O=C1Nc2ccc(Br)cc2/C1=C\c1cc2c([nH]1)CCCC2`, for which the residual activity was found to be 129%.

Consider `O=C(Nc1cccc(Nc2nccc(Nc3cccc(C(F)(F)F)c3)n2)c1)C1CC1`, for which the residual activity was determined as 75%. The figure for `COc1ccc(Cl)cc1NC(=O)Nc1cc(C)nc2ccccc12` is 98%; for `N#C/C(=C\c1ccc(O)c(O)c1)C(=O)NCc1ccccc1` it is 100%.

In the case of `COc1ccc(CNc2nc(N(CCO)CCO)nc3c2ncn3C(C)C)cc1`, the residual activity is 117%.

On to `O=C1Nc2cc(Br)ccc2/C1=C1/Nc2ccccc2/C1=N\O`, for which the residual activity stood at 94%. On to `COc1cc2ncc(-c3ccccc3)nc2cc1OC`, for which the residual activity was found to be 90%. Regarding `O=c1c2ccccc2[nH]c(=S)n1CCN1CCC(=C(c2ccc(F)cc2)c2ccc(F)cc2)CC1`, the residual activity came to 85%.
